Screening data: PubChem BioAssay, several laboratories
An excerpt weighted towards active compounds, which were near 27% of everything screened.
CYP2C19 act: activators of human cytochrome P450 2C19 | 96,000 tested, under 10 active | P33261 | activation factor at 5 µM | AID 1025 | recombinant CYP2C19, luciferin-H EGE luminescence; hits give high values; 0 = fully inhibited enzyme, 1 = untreated enzyme;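 active means activation factor of at least 2 at 5 µM in the primary screen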;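 further: 0 = wells with 2.5 mM tranylcypromine and 1 = vehicle-only wells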
Target sequence (P33261 whole entry, looked up): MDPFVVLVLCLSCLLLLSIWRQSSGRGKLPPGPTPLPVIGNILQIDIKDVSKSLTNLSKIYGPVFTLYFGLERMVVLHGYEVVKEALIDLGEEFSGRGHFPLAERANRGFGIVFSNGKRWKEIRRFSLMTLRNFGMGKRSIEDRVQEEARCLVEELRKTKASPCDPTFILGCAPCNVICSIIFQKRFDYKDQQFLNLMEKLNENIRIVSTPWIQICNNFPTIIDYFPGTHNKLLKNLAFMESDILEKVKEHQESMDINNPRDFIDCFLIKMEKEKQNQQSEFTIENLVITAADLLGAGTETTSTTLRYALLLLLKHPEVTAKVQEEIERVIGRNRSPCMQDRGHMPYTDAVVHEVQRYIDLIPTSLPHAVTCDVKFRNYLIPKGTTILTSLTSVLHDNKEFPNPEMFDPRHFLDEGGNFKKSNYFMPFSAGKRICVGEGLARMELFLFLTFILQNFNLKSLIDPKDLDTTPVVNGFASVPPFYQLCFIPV
sEH activator: activators of human soluble epoxide hydrolase. P34913. purified human sEH enzymatic activity, activator screen. activation, % at 2 µM. hit rate 0.04% among 91,000; in the data active means activation above about 37%
CYP2C9 activ: CYP2C9 (human) activation | recombinant CYP2C9, luciferin-H conversion, luminescence; hits give high values; factor 1 = untreated enzyme, 0 = blocked | activation factor at 5 µM | hit rate 1.4% among 96,000;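 active means activation factor of 2 or more for CYP2C9 at a 5 µM dose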;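 further: 0 = sulfaphenazole-blocked wells and 1 = vehicle-only wells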
CYP2C19 inhib: blocks human cytochrome P450 2C19 | P33261 | CYP2C19 Supersomes, luciferin-H EGE luminescence, 30 min | inhibition, % at 5 µM | hit rate 21% among 96,000;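 active means CYP2C19 inhibition above a set limit at 5 µM in the primary screen, cut at about 50% in these data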;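 further: plate controls were negative control wells for no effect and 2.5 mM tranylcypromine positive control for full effect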
sEH inh: inhibitors of human soluble epoxide hydrolase; P34913; recombinant human sEH enzymatic activity assay; inhibition, % at 2 µM; hit rate 0.34% among 91,000; in the data active means inhibition above about 80%
CYP2C9 inh: inhibitors of human CYP2C9 | hit rate 20% among 96,000 | AID 777 | inhibition, % at 5 µM | CYP2C9 Supersomes, luciferin-H conversion, luminescence | P11712;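 active means blocking of liver enzyme CYP2C9 beyond about 50% at 5 µM, limit read from the data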
Starred values were filed as active, the others as inactive; x = not tested or not shown.

SMILES	CYP2C19 act	sEH activator	CYP2C9 activ	CYP2C19 inhib	sEH inh	CYP2C9 inh
CCOC(=O)c1c(-c2cccs2)csc1NC(=O)CSc1ncn[nH]1	0.1	2.2	0.1	86.1*	-4.1	94.7*
CC(C)OC(=O)C1C2C=CC3(CN(C(C)c4ccc(Br)cc4)C(=O)C13)O2 (configuration not stated)	0.2	x	0.7	83.0*	x	30.5
COc1cccc(-n2c(C)nnc2SCC(=O)Nc2ccccc2N2CCOCC2)c1	0.4	-16.7	0.2	63.4*	16.1	77.3*
COc1ccccc1C/C(N)=N/OC(=O)c1ccc(C)c([N+](=O)[O-])c1	0.9	3.3	3.4*	8.6	-1.5	-243.5
Cc1ccc(S(=O)(=O)N2CCSC2c2ccco2)cc1 (configuration not stated)	0	x	0.7	96.0*	x	26.7
Cc1cc(=O)oc2cc(OCC(=O)NCCc3nc4ccccc4[nH]3)ccc12	0.8	-4.0	0.5	24.1	4.5	46.4
C=C(C)CSc1nc2ncc(Cl)cc2[nH]1	1	16.6	0.6	4.3	-17.7	38.3
CCC(CC)c1nnc(NC(=O)c2ccc(N3CCCC3=O)cc2)s1	1.1	7.3	1	-11.1	-6.0	3.6
CCOC(=O)CSc1nc2ccccc2c(=O)n1C	x	-12.5	x	x	11.7	x
O=C(O)CCSc1nnnn1-c1ccccc1	1.1	-9.0	1.1	-14.3	9.6	-13.5
COc1ccc(N2CCN(C(=O)CCc3ccc(S(=O)(=O)NCC(C)C)cc3)CC2)cc1	x	17.9	x	x	-14.2	x
COc1ccc(CN2C(=O)NC3(CCCCCC3)C2=O)cc1F	0.1	x	1.9	87.6*	x	-90.1
CC1Cc2ccccc2N1C(=O)COC(=O)Cn1nnc(-c2ccccc2)n1 (configuration not stated)	0.4	8.9	0.1	64.9*	-10.2	87.6*
O=C(c1cc2c(s1)-c1ccccc1S(=O)(=O)C2)N1CCN(Cc2ccccc2)CC1	0.6	x	0.7	42.8	x	32.9
CCOC(=O)CSc1nc2ccccc2c(=O)n1Cc1ccco1	0.9	x	0.8	7.4	x	19.0
Cc1onc(-c2ccccc2)c1C(=O)Nc1cccc(C#N)c1	0.4	x	1	55.3*	x	-4.4
COC(=O)c1[nH]c2ccccc2c1NC(=O)CN1CCN(c2cccc(Cl)c2)CC1	0.9	7.0	1.4	6.5	-9.1	-39.8
CCOc1ccc2oc(=O)cc(C)c2c1	0.9	4.5	0.9	11.7	-5.9	11.4
CCOC(=O)Cc1c[nH]c2ccccc12	0.9	-8.2	0.9	14.9	6.6	8.9
O=C(O)[C@H](Cc1ccccc1)NC(=O)N1CCOCC1	1	2.9	1.1	-4.1	-4.0	-7.3
O=C(NCc1ccco1)c1ccccc1-c1ccccc1	1	-2.0	1.1	4.4	5.0	-6.7
CN1CCC2(CC1)C1CN(C)CC=C1C(C#N)=C(N)C2(C#N)C#N (configuration not stated)	1	x	1	1.2	x	2.9
O=C(CN(Cc1ccccc1F)C(=O)Cn1nnc(-c2cccs2)n1)NCC1CCCO1 (configuration not stated)	0.3	-1.9	0.4	68.3*	0.2	63.1*
CS(=O)(=O)N1N=C(c2ccc3nccnc3c2)CC1c1ccccc1 (configuration not stated)	0.7	3.2	0.6	27.2	-1.2	42.0
O=C(NCc1cccc(C(F)(F)F)c1)C1CCCN(c2ncccn2)C1 (configuration not stated)	0.5	-65.4	1	46.3	64.9	1.5
SMILES	CYP2C19 act	sEH activator	CYP2C9 activ	CYP2C19 inhib	sEH inh	CYP2C9 inh
CCCCOC(=O)Cn1c(=O)c2c(nc(Br)n2Cc2ccccc2)n(C)c1=O	0.1	x	0.2	89.4*	x	78.5*
CN(CC(=O)NCC1CCCO1)S(=O)(=O)c1cc(Cl)ccc1Cl (configuration not stated)	0.4	1.4	3.2*	63.5*	0.0	-221.0
O=C(c1ccc(Br)o1)N1CCN(c2ccc3nnc(-c4ccccc4)n3n2)CC1	0.2	0.8	0.1	79.3*	-0.8	87.6*
O=C(NCc1ccco1)C1CC(=O)N(CCc2ccccc2)C1 (configuration not stated)	0.9	x	1	7.6	x	-3.1
CC(C)CC(C)NNC(=O)c1cc2ccccc2[nH]1 (configuration not stated)	0.5	1.4	0.9	48.4	-0.2	5.7
Nn1c(SCC(=O)Nc2ccc(F)c(F)c2)nnc1C1CCCCC1	0.8	4.3	0.7	23.4	-2.7	29.8
N#Cc1c(N)nc(SCc2ccncc2)c(C#N)c1-c1cccs1	0.4	x	0.2	57.6*	x	83.5*
